This note sets out measurements from PubChem BioAssay (Tox21).

A number with no mark means an inactive call. Inconclusive results are not listed. Activity calls are given as the source filed them. Unless noted, calls follow the shape of the dose curve; as a rule, active = well fitted curve in the direction sought with a large enough effect in the repeat runs; inconclusive = weak or mixed curves; inactive = no such curve, though single readings can be large; an effect the other way counts as inactive or inconclusive.

Experiment [1] in a line: qHTS assay for small molecules that induce genotoxicity in human embryonic kidney cells expressing luciferase-tagged ATAD5 (AID 651632). Also: nearly all actives have a fitted effect of over 15% in size. The method in brief:
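Increased luciferase signal from ATAD5-tagged reporter cells indicates DNA-damage-driven ATAD5 induction. HEK293T cells are treated for 16 hr at 37C before detection with Amplite.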
On the technique in general: Quantitative high-throughput screening tests each substance at several concentrations.

Experiment [2] is described as follows: qHTS assay for small molecules that induce genotoxicity in human embryonic kidney cells expressing luciferase-tagged ATAD5 - cell viability (AID 651634; calls by dose curve; also: nearly all actives have a fitted effect of over 25% in size). The method in brief:
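Cytotoxicity counterscreen in HEK293T cells bearing an ATAD5-luciferase reporter: live-cell protease activity measured by CellTiter-Fluor fluorescence after 15.5 hr compound exposure.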

Experiment [3] is described as follows: qHTS assay for small molecule disruptors of the mitochondrial membrane potential - cell viability (AID 720634; calls by dose curve;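 also: human HepG2 liver cancer cells; series mostly up to about 83 µM; nearly all actives have a fitted effect of over 20% in size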). The method in brief:
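After overnight attachment at 37 C, HepG2 cells received compound or DMSO vehicle for 1 hr. Viability is then taken from ATP-driven luminescence following a 30 min room-temperature CellTiter-Glo step.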

Experiment [4] is described as follows: qHTS assay for small molecule disruptors of the mitochondrial membrane potential (AID 720635). Also: potency is read from the fitted curve at half-maximal effect. The gist of the method: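 HepG2 cells (2,000/well) attached overnight at 37C, then took compound for 1 hr at 37C, 5% CO2. Mito-MPS dye was added for 30 min; fluorescence was read at 490/535 nm (monomers) and 540/590 nm (aggregates).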
A short description of experiment [5]: qHTS assay to test for compound auto fluorescence at 590 nm (red) in HepG2 cells (AID 720674). The method in brief: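 Intrinsic compound fluorescence in the red window (Ex/Em 540/590 nm) is measured in attached HepG2 cells exposed for 1 hr, DMSO vehicle as baseline, benchmarked to Rose Bengal sodium.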
Experiment [6] in a line: qHTS assay to test for compound auto fluorescence at 460 nm (blue) in HEK293 cells (AID 720678). The gist of the method:
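Cells were seeded and left to adhere for 4-5 hr at 37C. Compounds were then pin-transferred. After an overnight incubation at 37C under 5% CO2, intrinsic fluorescence at 405/460 nm was measured and referenced to triamterene.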

Experiment [7] in a line: qHTS assay to test for compound auto fluorescence at 590 nm (red) in HEK293 cells (AID 720679). The method in brief:
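Each well held 2,000 HEK293 cells in medium containing 10% dialyzed FBS. Following 4-5 hr attachment at 37C, 23 nL test compound or DMSO was added; plates sat overnight, and red fluorescence (540/590nm) was recorded.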

The nature of experiment [8]: qHTS assay to test for compound auto fluorescence at 535 nm (green) in HEK293 cells (AID 720680).
Experiment [9] in a line: qHTS assay to test for compound auto fluorescence at 460 nm (blue) in HEK293 cell free culture (AID 720681). The method in brief:
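Test compounds were pinned into cell-free culture medium (DMEM with 10% FBS) and fluorescence was read directly at Ex/Em 405/460 nm. Signals were expressed as fluorescence equivalents of triamterene, with DMSO vehicle as control.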

Experiment [10] is described as follows: qHTS assay to test for compound auto fluorescence at 535 nm (green) in HEK293 cell free culture (AID 720682). The gist of the method: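 Measurement is a direct plate read of green fluorescence (485 nm in, 535 nm out) after compound addition to serum-supplemented DMEM lacking cells, with fluorescein used to express intensities.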
The nature of experiment [11]: qHTS assay to test for compound auto fluorescence at 590 nm (red) in HEK293 cell free culture (AID 720683). The gist of the method: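 Tox21 10K library compounds were pinned into cell-free DMEM with 10% FBS and fluorescence was read at excitation 540 nm. Activity is expressed as Rose Bengal sodium equivalency.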
A short description of experiment [12]: qHTS assay to test for compound auto fluorescence at 590 nm (red) in HepG2 cell free culture (AID 720684). The method in brief: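 Measured in medium alone (MEM containing 10% FBS) following pintool addition of compound; emission at 590 nm with 540 nm excitation, referenced to Rose Bengal sodium.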
A short description of experiment [13]: qHTS assay to test for compound auto fluorescence at 460 nm (blue) in HepG2 cell free culture (AID 720685). The gist of the method:
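Compound (23 nL) or DMSO pinned into cell-free MEM with 10% FBS; blue fluorescence read at 405/460 nm excitation/emission, expressed as auto-fluorescence equivalency to triamterene.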

A short description of experiment [14]: qHTS assay to test for compound auto fluorescence at 535 nm (green) in HepG2 cell free culture (AID 720686).
Experiment [15] is described as follows: qHTS assay to test for compound auto fluorescence at 460 nm (blue) in HepG2 cells (AID 720687). The method in brief:
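Cells (2,000/well in MEM with 10% FBS) attached overnight at 37 C, then were exposed to compound or DMSO for 1 hr at 37 C, 5% CO2. Fluorescence read at Ex/Em 405/460 nm, expressed as triamterene-equivalent signal.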

Experiment [16] deals with Glucocorticoid receptor (Homo sapiens) (UniProt P04150). Nature of the experiment: qHTS assay to identify small molecule agonists of the glucocorticoid receptor (GR) signaling pathway (AID 720691; active = well fitted activation curve with a large enough effect in the signal ratio in the repeat runs, not every such curve was filed as active; the % refers to the signal ratio). The method in brief:
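Agonist mode in a HeLa line carrying a GRE-controlled beta-lactamase reporter. Compounds act for 18 h at 37 C before a 2 h room-temperature FRET substrate step and fluorescence reading.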

Experiment [17] has the same target. The experiment can be described thus: qHTS assay to identify small molecule antagonists of the glucocorticoid receptor (GR) signaling pathway (AID 720692; active = well fitted inhibition curve with a large enough effect in the signal ratio in the repeat runs, not every such curve was filed as active; the % refers to the signal ratio). The method in brief:
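Cells plated, rested 4 h at 37 C/5% CO2; compounds in DMSO pin-transferred; dexamethasone added to 5 nM final; 18 h at 37 C; B/G FRET substrate added, 2 h room temperature; fluorescence measured.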

Experiment [18] in a line: qHTS assay to test for compound auto fluorescence at 535 nm (green) in HepG2 cells (AID 720675).
Experiment [19] can be described thus: qHTS assay for small molecule agonists of the p53 signaling pathway - cell viability (AID 651633; calls by dose curve;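 also: p53RE-bla HCT reporter cells with a stable beta-lactamase p53 reporter; series mostly up to about 83 µM; nearly all actives have a fitted effect of over 30% in size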). The gist of the method: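 p53RE-bla cells, seeded at 4,000 per well and rested 5 h at 37 C/5% CO2, received compounds in DMSO for 16 h at 37 C. CellTiter-Glo was then added, and luminescence was read after 30 min at room temperature to gauge cytotoxicity.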
% is scaled to controls: 0 for no effect and ±100 for the full control effect.

Glucocorticoid receptor (Homo sapiens), sequence (P04150 whole entry, looked up): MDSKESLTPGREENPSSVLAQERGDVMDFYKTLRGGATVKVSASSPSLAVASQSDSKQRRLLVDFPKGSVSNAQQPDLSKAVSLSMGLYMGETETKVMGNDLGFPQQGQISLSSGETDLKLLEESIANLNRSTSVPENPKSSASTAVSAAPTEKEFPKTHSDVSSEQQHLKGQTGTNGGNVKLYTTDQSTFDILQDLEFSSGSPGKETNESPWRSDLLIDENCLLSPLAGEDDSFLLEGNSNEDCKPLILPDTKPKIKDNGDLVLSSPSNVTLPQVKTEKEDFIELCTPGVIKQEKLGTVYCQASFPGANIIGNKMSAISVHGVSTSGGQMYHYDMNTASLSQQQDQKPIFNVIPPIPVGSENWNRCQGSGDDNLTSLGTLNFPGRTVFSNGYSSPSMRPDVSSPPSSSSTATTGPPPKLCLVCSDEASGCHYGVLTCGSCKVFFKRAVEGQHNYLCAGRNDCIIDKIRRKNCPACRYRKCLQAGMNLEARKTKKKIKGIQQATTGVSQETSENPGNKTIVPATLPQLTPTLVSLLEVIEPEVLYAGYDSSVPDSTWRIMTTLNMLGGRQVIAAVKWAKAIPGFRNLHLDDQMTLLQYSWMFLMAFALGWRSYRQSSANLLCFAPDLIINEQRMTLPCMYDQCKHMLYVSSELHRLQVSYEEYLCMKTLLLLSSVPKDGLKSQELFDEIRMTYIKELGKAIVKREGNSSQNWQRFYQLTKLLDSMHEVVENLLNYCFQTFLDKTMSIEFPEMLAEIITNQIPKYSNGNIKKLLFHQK

For `CC1(C)CC(OC(=O)CCCCCCCCC(=O)OC2CC(C)(C)NC(C)(C)C2)CC(C)(C)N1`, the compound was called inactive in experiment [1], in experiment [3] and in [17]. Also, the Potency entry in [2] and in experiment [16] was “inactive” each time. Further, the Potency in experiment [4] was 2.96 µM (active). In addition, the fluorescence, relative to Rose Bengal in experiment [5] is 0.031% [at 18.6 µM]. The fluorescence, % of triamterene in experiment [6] is -0.0282% [at 18.6 µM]. In addition, the fluorescence, % of fluorescent control was 0.252% [at 18.6 µM] in experiment [7]; -0.182% [at 18.6 µM] in [9]; 0.038% [at 18.6 µM] in experiment [11]; -0.0702% [at 18.6 µM] in experiment [13]; -0.0104% [at 18.6 µM] in experiment [15]. Further, the fluorescence, % of fluorescein in experiment [8] is -0.0999% [at 18.6 µM]. In [10], the activity change is -0.0076% [at 18.6 µM]. Besides, the fluorescence, % of Rose Bengal in [12] was 0.143% [at 18.6 µM]. Moreover, the fluorescence, % of fluorescein control in experiment [14] was -0.17% [at 18.6 µM].
As to `CCCC(=O)OC/C=C(\C)CCC=C(C)C`, the compound was called inactive in [1], in experiment [3], in experiment [5], in [18], in experiment [6] and in experiment [7]. Besides, the compound was called inactive in [8], in experiment [9], in experiment [10], in [11], in experiment [12] and in [14]. Besides, the compound was called inactive in experiment [15] and in experiment [17]. In addition, the Potency result in experiment [2] and in [16] was “inactive” each time.
As to `CC(C)[C@H]1CC[C@H](C)C[C@@H]1O`, the compound was classed as inactive in [1], in [3], in experiment [5], in [6], in experiment [7] and in experiment [8]. Besides, the compound was classed as inactive in [10], in experiment [12] and in experiment [15]. The Potency result in experiment [2] and in experiment [4] was “inactive” throughout.
For the compound `COC(=O)c1ccccc1C(=O)O`, the outcome in [1], in [3], in [5], in [18], in experiment [6] and in [7] was inactive. Moreover, the compound was called inactive in [8], in [9], in experiment [10], in experiment [12], in experiment [13] and in [14]. Besides, the outcome in experiment [15] and in experiment [17] was inactive. The Potency entry in experiment [2], in [4] and in experiment [16] was “inactive” throughout.
Turning to `CC(S)C(C)S` (stereo not given), the call in experiment [1], in [3], in experiment [5], in [18], in experiment [6] and in [7] was inactive. The compound was called inactive in experiment [8], in [9], in [10], in experiment [11], in experiment [12] and in experiment [14]. In addition, the compound was called inactive in experiment [15]. Further, the Potency result in [2] and in [4] was “inactive” throughout.
As to `Cc1ccc(C)c([N+](=O)[O-])c1`, the result in experiment [19], in experiment [3], in experiment [5], in experiment [18], in experiment [6] and in experiment [7] was inactive. Further, the call in experiment [8], in experiment [9], in experiment [10], in [11], in experiment [12] and in experiment [14] was inactive. Also, the outcome in [15] was inactive. Further, the Potency result in experiment [2] and in [4] was “inactive” throughout.
Consider `CC1=C(C(=O)O)N2C(=O)[C@@H](NC(=O)[C@H](N)C3=CCC=CC3)[C@H]2SC1`, for which the call in experiment [1], in [19], in experiment [3], in experiment [6], in experiment [7] and in experiment [8] was inactive. For the same compound, the outcome in experiment [9], in experiment [12], in [13], in experiment [14] and in [15] was inactive. Further, the Potency entry in experiment [4] and in [16] was “inactive” each time.
On to `Cc1c(Cl)cccc1Cl`, for which the call in [1], in [3], in experiment [5], in [18], in [6] and in experiment [7] was inactive. Besides, the outcome in experiment [8], in experiment [9], in [10], in experiment [11], in experiment [12] and in [13] was inactive. Further, the result in [14], in experiment [15] and in experiment [17] was inactive. Also, the Potency result in experiment [2] and in experiment [16] was “inactive” in each case.
On to `C=Cc1ccc(C(C)(C)C)cc1`, for which the call in experiment [1], in experiment [3], in experiment [5], in [18], in experiment [6] and in experiment [7] was inactive. The compound was called inactive in experiment [8], in experiment [9], in [10], in [11], in [12] and in experiment [13]. Besides, the outcome in experiment [14] and in experiment [15] was inactive.
